# Measured values: publication PMC7862700, “An all-to-all approach to the identification of sequence-specific readers for epigenetic DNA modifications on cytosine”
# Assays:
# Test in all cases: DAPPL (digital affinity profiling via proximity ligation, sequencing); 10 mM Tris-HCl pH 7.5, 50 mM NaCl, 1 mM DTT, 4% glycerol, room temperature, 30 min; GST-TFs on glutathione beads, 16-mer random dsDNA library, 0.1% formaldehyde crosslink after washing; high values mean tight binding
# [1] = molecular target: T1, FLI1 (Homo sapiens, UniProt Q01543 1-452); details: protein: recombinant; tags: N-terminal GST; dsDNA, one strand shown
# T1 sequence: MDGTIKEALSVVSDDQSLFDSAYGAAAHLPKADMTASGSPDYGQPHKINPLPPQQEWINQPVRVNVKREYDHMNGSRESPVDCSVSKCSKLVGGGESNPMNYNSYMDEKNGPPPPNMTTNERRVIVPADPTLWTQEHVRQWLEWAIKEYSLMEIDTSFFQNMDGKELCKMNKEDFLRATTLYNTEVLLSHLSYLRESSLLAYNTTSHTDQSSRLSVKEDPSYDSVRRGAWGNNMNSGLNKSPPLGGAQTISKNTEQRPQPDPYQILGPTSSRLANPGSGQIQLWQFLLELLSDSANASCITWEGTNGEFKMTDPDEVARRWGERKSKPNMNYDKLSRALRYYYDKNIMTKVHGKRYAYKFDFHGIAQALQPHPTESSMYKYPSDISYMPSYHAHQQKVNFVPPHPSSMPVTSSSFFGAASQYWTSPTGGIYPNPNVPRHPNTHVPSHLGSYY
# In short: (§1)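 Human transcription factors fused to GST were expressed in yeast, captured on glutathione beads, given DNA barcodes and pooled with a GST-only negative control. Pools were incubated with 200 nmole of a 16-mer random double-stranded DNA library in Tris/NaCl/DTT/glycerol buffer at room temperature for 30 min. They were then washed, crosslinked with 0.1% formaldehyde, proximity-ligated (BsaI/T4 ligase, 1 h, 37 °C), PCR-amplified and sequenced on an Illumina NextSeq500. Binding signal is each 6-mer's read frequency for a factor divided by its frequency for the GST control.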
# [2] = molecular target: T2, ELK1 (Homo sapiens, UniProt P19419 1-428); details: protein: recombinant; tags: N-terminal GST; dsDNA, one strand shown
# T2 sequence: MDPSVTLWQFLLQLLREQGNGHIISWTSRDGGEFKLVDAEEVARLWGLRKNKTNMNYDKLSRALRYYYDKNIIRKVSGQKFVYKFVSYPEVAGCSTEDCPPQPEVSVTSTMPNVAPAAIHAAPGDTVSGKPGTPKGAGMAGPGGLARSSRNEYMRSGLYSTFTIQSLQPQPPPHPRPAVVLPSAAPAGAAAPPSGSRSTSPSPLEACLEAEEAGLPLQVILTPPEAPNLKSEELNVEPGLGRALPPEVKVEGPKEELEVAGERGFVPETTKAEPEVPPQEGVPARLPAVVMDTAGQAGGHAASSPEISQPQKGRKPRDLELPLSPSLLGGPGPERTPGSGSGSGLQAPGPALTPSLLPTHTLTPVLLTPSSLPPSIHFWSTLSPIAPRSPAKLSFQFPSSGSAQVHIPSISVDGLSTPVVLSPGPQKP
# In short: as §1
# [3] = molecular target: T3, GABPA (Homo sapiens, UniProt Q06546 1-454); details: protein: recombinant; tags: N-terminal GST; dsDNA, one strand shown
# T3 sequence: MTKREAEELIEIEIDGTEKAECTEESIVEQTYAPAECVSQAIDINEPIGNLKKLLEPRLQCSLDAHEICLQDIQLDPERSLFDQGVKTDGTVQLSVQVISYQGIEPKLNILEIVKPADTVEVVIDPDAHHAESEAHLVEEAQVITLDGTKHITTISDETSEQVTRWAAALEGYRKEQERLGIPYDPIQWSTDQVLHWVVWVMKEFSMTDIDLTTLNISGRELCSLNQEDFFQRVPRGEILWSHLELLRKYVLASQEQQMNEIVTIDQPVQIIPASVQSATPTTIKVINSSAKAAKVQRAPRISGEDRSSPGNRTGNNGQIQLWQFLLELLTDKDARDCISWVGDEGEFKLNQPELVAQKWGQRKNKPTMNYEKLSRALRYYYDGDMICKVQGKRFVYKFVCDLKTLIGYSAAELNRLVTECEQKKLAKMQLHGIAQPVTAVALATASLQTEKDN
# In short: as §1
# [4] = molecular target: T4, ERG (Homo sapiens, UniProt P11308 1-479); details: protein: recombinant; tags: N-terminal GST; dsDNA, one strand shown
# T4 sequence: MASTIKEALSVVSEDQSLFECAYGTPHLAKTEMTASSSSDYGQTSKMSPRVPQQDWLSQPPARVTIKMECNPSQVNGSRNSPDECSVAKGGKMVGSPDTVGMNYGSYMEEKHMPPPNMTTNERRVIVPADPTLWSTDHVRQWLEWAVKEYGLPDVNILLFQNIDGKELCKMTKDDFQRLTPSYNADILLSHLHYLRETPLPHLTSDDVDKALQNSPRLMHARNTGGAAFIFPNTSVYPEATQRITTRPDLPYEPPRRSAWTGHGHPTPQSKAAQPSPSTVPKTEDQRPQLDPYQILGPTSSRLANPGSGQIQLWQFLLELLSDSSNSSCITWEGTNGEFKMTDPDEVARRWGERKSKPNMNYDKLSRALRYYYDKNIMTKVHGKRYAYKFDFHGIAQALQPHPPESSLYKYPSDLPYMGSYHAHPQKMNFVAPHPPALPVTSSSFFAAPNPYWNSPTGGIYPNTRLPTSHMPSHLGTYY
# In short: as §1
# [5] = molecular target: ELF1 (Homo sapiens, UniProt P32519 1-619); details: protein: recombinant; tags: N-terminal GST; dsDNA, one strand shown
# In short: as §1
# [6] = molecular target: T5, EHF (Homo sapiens, UniProt Q9NZC4 1-300); details: protein: recombinant; tags: N-terminal GST; dsDNA, one strand shown
# T5 sequence: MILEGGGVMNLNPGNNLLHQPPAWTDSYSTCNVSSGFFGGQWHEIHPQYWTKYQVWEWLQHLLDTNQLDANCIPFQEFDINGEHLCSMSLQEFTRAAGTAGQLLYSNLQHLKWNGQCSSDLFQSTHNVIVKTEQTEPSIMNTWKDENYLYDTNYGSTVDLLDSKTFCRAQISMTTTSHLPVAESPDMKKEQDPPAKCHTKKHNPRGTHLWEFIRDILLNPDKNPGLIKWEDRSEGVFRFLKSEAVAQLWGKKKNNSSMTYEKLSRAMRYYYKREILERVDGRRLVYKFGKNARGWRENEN
# In short: as §1
# [7] = molecular target: SPI1 (Homo sapiens, UniProt P17947 1-270); details: protein: recombinant; tags: N-terminal GST; dsDNA, one strand shown
# In short: as §1
# [8] = molecular target: SPIB (Homo sapiens, UniProt Q01892 1-262); details: protein: recombinant; tags: N-terminal GST; dsDNA, one strand shown
# In short: as §1
# [9] = molecular target: T6, ELK3 (Homo sapiens, UniProt P41970 1-407); details: protein: recombinant; tags: N-terminal GST; dsDNA, one strand shown
# T6 sequence: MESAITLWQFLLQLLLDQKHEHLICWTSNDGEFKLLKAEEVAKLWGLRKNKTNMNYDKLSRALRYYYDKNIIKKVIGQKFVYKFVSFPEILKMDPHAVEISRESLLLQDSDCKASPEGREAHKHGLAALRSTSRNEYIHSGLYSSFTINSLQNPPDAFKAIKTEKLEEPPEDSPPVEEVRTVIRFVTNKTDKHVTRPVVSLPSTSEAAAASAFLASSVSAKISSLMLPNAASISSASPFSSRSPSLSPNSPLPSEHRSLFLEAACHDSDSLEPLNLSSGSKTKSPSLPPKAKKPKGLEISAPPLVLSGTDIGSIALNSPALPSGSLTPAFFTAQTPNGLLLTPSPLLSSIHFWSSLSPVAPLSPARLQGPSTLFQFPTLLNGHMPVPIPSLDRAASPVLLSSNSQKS
# In short: as §1
# [10] = molecular target: T7, FEV (Homo sapiens, UniProt Q99581 1-238); details: protein: recombinant; tags: N-terminal GST; dsDNA, one strand shown
# T7 sequence: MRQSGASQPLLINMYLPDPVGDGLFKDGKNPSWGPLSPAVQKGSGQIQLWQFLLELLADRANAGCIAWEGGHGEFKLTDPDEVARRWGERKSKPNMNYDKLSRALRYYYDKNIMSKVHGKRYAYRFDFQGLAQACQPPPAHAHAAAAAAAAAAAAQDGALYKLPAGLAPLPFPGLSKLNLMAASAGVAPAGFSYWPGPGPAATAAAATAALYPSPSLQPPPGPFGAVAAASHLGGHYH
# In short: as §1
# [11] = molecular target: ETV5 (Homo sapiens, UniProt P41161 1-510); details: protein: recombinant; tags: N-terminal GST; dsDNA, one strand shown
# In short: as §1
# [12] = molecular target: HSF1 (Homo sapiens, UniProt Q00613 1-529); details: protein: recombinant; tags: N-terminal GST; chain copies: 3; dsDNA, one strand shown
# In short: as §1
# [13] = molecular target: T8, SPIC (Homo sapiens, UniProt Q8N5J4 1-248); details: protein: recombinant; tags: N-terminal GST; dsDNA, one strand shown
# T8 sequence: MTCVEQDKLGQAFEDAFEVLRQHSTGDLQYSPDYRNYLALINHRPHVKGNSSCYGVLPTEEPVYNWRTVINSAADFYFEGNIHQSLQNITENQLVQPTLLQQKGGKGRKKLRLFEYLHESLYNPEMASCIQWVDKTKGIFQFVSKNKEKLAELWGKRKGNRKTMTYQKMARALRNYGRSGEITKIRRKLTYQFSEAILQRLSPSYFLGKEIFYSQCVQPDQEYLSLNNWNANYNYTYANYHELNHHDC
# In short: as §1
# [14] = molecular target: ELF4 (Homo sapiens, UniProt Q99607 1-663); details: protein: recombinant; tags: N-terminal GST; dsDNA, one strand shown
# In short: as §1
# [15] = molecular target: T9, ELK4 (Homo sapiens, UniProt P28324-2 1-405); details: protein: recombinant; tags: N-terminal GST; dsDNA, one strand shown
# T9 sequence: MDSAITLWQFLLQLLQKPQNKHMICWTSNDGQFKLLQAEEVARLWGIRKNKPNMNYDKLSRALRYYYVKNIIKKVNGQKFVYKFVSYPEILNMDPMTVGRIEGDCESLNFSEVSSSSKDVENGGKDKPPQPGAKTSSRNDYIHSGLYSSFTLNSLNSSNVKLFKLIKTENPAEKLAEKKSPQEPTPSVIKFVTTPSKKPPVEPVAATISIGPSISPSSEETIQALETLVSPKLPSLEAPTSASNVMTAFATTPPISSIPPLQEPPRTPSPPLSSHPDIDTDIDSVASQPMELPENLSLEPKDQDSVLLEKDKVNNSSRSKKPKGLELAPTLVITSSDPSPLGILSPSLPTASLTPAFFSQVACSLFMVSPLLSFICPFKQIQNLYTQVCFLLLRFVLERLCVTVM
# In short: as §1
# [16] = molecular target: T10, ETV2 (Homo sapiens, UniProt O00321 1-342); details: protein: recombinant; tags: N-terminal GST; dsDNA, one strand shown
# T10 sequence: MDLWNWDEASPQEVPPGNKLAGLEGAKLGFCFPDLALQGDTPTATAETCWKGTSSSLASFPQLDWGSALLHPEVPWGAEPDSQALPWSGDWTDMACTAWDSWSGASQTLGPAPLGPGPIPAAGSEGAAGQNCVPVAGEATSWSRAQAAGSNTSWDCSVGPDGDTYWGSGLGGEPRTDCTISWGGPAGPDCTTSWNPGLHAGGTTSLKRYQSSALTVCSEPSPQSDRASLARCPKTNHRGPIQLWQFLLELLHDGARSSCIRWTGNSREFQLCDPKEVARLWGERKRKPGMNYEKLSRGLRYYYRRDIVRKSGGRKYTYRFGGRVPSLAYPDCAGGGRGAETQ
# In short: as §1
# [17] = molecular target: T11, ELF3 (Homo sapiens, UniProt P78545 1-371); details: protein: recombinant; tags: N-terminal GST; dsDNA, one strand shown
# T11 sequence: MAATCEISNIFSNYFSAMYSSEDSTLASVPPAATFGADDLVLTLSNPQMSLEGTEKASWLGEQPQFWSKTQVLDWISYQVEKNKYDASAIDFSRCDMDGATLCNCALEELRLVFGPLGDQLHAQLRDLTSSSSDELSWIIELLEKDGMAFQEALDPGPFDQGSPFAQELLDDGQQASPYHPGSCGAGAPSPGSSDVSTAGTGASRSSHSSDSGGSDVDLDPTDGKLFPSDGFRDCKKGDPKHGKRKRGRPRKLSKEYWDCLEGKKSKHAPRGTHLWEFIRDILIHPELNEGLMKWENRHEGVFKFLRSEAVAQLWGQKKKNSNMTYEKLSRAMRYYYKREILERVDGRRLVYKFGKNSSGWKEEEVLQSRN
# In short: as §1
# [18] = molecular target: CRX (Homo sapiens, UniProt O43186 1-299); details: protein: recombinant; tags: N-terminal GST; dsDNA, one strand shown
# In short: as §1
# [19] = molecular target: ETV1 (Homo sapiens, UniProt P50549 1-477); details: protein: recombinant; tags: N-terminal GST; dsDNA, one strand shown
# In short: as §1
# ETV5, sequence (P41161 whole entry): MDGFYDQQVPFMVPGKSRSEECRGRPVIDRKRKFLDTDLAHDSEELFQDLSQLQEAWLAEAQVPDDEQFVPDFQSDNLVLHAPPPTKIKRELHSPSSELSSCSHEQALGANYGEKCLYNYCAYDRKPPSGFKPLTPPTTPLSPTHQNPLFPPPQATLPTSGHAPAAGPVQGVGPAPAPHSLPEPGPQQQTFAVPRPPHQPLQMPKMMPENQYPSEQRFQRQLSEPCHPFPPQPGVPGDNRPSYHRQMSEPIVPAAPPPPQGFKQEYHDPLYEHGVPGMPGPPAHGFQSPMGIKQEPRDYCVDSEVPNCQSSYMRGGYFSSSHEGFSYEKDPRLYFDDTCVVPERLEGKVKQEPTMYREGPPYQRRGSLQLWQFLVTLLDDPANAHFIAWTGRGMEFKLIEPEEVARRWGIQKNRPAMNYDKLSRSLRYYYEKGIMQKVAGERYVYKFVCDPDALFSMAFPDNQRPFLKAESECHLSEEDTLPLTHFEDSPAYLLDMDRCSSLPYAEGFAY
# HSF1, sequence (Q00613 whole entry): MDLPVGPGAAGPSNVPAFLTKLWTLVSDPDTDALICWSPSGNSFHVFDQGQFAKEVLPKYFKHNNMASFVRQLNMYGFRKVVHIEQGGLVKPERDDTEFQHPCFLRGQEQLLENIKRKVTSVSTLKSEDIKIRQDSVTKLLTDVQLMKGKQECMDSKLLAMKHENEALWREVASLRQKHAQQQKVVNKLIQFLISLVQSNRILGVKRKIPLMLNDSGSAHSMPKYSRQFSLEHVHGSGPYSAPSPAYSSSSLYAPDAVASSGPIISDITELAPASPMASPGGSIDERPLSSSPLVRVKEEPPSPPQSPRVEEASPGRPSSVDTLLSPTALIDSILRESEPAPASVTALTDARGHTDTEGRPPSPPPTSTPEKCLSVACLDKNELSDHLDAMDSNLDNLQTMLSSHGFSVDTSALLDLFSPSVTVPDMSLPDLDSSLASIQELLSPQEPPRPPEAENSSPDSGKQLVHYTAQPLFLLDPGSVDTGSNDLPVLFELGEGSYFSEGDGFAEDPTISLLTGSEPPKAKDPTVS
# ELF1, sequence (P32519 whole entry): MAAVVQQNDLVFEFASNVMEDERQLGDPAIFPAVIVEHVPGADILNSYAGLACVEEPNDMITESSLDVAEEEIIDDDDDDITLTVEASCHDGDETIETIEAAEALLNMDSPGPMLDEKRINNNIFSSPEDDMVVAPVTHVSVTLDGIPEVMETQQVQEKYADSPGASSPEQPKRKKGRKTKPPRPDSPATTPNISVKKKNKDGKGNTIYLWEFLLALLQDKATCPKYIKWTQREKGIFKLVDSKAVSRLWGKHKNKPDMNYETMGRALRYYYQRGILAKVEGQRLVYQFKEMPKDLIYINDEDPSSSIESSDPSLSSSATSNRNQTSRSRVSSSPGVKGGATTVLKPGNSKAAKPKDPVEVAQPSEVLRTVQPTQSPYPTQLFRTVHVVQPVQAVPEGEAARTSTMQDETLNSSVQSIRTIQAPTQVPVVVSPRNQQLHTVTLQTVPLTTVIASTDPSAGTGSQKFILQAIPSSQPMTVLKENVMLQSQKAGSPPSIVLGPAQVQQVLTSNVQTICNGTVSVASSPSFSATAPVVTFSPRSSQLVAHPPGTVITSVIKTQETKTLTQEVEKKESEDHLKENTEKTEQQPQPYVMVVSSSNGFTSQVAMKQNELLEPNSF
# ELF4, sequence (Q99607 whole entry): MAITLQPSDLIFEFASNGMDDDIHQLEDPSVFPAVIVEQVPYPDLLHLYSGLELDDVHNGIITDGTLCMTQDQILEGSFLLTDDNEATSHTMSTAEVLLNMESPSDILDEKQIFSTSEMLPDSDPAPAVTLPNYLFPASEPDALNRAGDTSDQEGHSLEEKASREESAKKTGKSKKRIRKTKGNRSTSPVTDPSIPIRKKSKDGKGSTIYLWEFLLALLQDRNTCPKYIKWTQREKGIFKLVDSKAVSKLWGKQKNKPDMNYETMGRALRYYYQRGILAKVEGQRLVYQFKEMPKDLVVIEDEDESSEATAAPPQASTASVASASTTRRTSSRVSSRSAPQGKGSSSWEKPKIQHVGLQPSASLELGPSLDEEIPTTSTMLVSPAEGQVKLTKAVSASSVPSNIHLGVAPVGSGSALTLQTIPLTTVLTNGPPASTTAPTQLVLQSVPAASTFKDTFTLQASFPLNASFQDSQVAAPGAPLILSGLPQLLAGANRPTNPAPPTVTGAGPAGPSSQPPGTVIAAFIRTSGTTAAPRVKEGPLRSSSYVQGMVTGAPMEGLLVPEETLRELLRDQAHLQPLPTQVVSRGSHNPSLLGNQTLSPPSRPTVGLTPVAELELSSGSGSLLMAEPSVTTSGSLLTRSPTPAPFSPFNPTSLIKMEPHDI
# SPIB, sequence (Q01892 whole entry): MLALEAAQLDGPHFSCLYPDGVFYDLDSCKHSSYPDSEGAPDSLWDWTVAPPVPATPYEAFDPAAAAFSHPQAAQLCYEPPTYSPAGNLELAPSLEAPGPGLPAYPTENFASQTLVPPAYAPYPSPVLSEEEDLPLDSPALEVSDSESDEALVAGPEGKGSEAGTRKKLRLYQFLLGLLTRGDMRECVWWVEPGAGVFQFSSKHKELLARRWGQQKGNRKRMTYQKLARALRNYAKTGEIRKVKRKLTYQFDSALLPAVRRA
# ETV1, sequence (P50549 whole entry): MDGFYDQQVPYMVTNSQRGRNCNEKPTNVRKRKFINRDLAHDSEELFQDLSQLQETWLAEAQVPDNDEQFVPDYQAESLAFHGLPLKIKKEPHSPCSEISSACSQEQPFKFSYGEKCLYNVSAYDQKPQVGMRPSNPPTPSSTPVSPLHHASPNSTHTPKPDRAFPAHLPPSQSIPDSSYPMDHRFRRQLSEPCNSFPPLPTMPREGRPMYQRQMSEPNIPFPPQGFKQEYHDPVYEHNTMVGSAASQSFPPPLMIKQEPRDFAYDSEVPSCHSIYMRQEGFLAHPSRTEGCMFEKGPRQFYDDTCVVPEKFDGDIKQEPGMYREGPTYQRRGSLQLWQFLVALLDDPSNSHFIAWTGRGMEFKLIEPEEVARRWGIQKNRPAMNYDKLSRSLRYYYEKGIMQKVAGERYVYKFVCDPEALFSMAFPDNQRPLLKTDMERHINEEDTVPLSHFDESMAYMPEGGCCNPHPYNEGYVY
# CRX, sequence (O43186 whole entry): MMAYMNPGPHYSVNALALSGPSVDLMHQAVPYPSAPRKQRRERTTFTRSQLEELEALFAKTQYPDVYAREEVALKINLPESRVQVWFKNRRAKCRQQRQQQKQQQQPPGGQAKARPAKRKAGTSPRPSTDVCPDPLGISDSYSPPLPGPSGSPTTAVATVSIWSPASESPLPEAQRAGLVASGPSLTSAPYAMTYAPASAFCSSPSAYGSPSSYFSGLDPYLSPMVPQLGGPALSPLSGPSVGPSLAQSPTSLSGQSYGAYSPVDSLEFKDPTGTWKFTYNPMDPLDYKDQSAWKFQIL
sequence,measurement,setting,value
ACTATT,binding signal,[1],"1.29 fold enrichment (6-mer frequency, TF over GST control)"
same,binding signal,[2],"1.17 fold enrichment (6-mer frequency, TF over GST control)"
same,binding signal,[3],"1.33 fold enrichment (6-mer frequency, TF over GST control)"
same,binding signal,[4],"1.3 fold enrichment (6-mer frequency, TF over GST control)"
same,binding signal,[5],"1.27 fold enrichment (6-mer frequency, TF over GST control)"
same,binding signal,[6],"1.3 fold enrichment (6-mer frequency, TF over GST control)"
same,binding signal,[7],"1.22 fold enrichment (6-mer frequency, TF over GST control)"
same,binding signal,[8],"1.26 fold enrichment (6-mer frequency, TF over GST control)"
same,binding signal,[9],"1.28 fold enrichment (6-mer frequency, TF over GST control)"
same,binding signal,[10],"1.25 fold enrichment (6-mer frequency, TF over GST control)"
same,binding signal,[11],"1.22 fold enrichment (6-mer frequency, TF over GST control)"
same,binding signal,[12],"1.33 fold enrichment (6-mer frequency, TF over GST control)"
same,binding signal,[13],"1.44 fold enrichment (6-mer frequency, TF over GST control)"
same,binding signal,[14],"1.3 fold enrichment (6-mer frequency, TF over GST control)"
same,binding signal,[15],"1.35 fold enrichment (6-mer frequency, TF over GST control)"
same,binding signal,[16],"1.31 fold enrichment (6-mer frequency, TF over GST control)"
same,binding signal,[17],"1.32 fold enrichment (6-mer frequency, TF over GST control)"
same,binding signal,[18],"1.28 fold enrichment (6-mer frequency, TF over GST control)"
same,binding signal,[19],"1.28 fold enrichment (6-mer frequency, TF over GST control)"
